# Bioassay records from PubChem.
# Pf Dd2 growth: qHTS Primary assay for Inhibitors of Plasmodium falciparum Dd2 growth in vitro; P. falciparum Dd2 growth, SYBR Green, 72 h; Potency, µM (top dose mostly 28.9 µM), inactives show at the highest dose activity, negative = inhibition, usual class: inhibitors; 120,000 compounds, 4.3% hits; active means well fitted inhibition curve with a large enough effect;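 further: plate controls were DMSO vehicle for no effect and reference drug for full effect; nearly all actives have a fitted effect of over 65% in size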
#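 Readout: SYBR Green fluorescence, 485 nm excitation, 535 nm emission, after ~16 h lysis at 37C. Before that, Dd2-infected red cells (2.5% hematocrit) grew 72 h with compound, 29 uM top final concentration.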
# Numbers without * were called inactive; i = inactive; [ ] = dose if it differs, or a comment. The entries come from a sample that favours hits as a whole. Potency means the concentration at half of the fitted maximal effect.
SMILES,Pf Dd2 growth
CC(C)C[C@@H]1N[C@H](C(=O)NCC2CC2)Cc2cn(Cc3nccn3C)c3cccc1c23,-18%[44.1 µM]
Cc1c(Cl)cccc1NC(=O)CN(CCc1ccccc1)S(=O)(=O)c1ccccc1,1%
O=C(CCC[C@H]1NC[C@@H]2C[C@H]1CN(Cc1ccccc1)C2)NCCN1CCCCC1,-24%
Cc1ncncc1C(=O)N1CC[C@@](O)(C2CCOCC2)[C@H](C)C1,-3%
CC1CCCCN1CCCNC(=O)c1ccc2c(c1)sc1nc(-c3ccc(F)cc3)cn12 (stereo unspecified),1.4µM*
CCOC(=O)Cn1c(=O)n(-c2ccccc2OC)c2nc(-c3ccccc3C)nc(C(N)=O)c21,10µM*
COCCNC(=O)CN1CN(c2ccccc2)C2(CCN(C(=O)C3CCCCC3)CC2)C1=O,-21%
COc1ncc(CN2CCc3c(n(Cc4cccnc4)n(-c4ccccc4)c3=O)C2)cn1,39%[44.1 µM]
CN1C(=O)C2(CCN(Cc3ccsc3)C2)c2ccccc21 (stereo unspecified),5.6µM*
Cc1c(F)cccc1NC(=O)N1CCC(N2CC3CC(C2)[C@H]2CCCC(=O)N2C3)CC1 (stereo partly specified),2%
Cc1nn(Cc2ccccc2)c(C)c1[C@@H]1C=C[C@@H](NS(=O)(=O)c2cccs2)C1,13µM*
O[C@@H]1C[C@@H](c2nc(-c3ccc4c(c3)OCO4)no2)N(Cc2cccc(OC(F)(F)F)c2)C1,-10%
CCN(CC)C1(Cc2cc(COC)on2)COC1,36%[44.1 µM]
Cc1oc2ncnc(N3CCCCC3)c2c1C(=O)NCC1CCN(Cc2cccc(F)c2)CC1,-17%
CCNC(=O)c1c(C)oc2c1CN(Cc1sccc1C)CC2,11µM*
CCOC(=O)c1ccccc1NC(=O)Cn1c2ncccc2c(=O)n1-c1ccccc1,i
FC(F)(F)c1cccc(-c2cc(-c3ccncc3)c3cncn3c2)c1,-13%[44.1 µM]
O=[S+]1([O-])NC2(CCN(Cc3cccnc3)CC2)CNc2ccccc21,i
CC1=C[C@@H](CNC(=O)c2ccccc2)[C@H](C(C)C)C[C@H]1Cc1nc2ccc(C)cc2[nH]1,0%[44.1 µM]
c1ccc(CN2CCC(Nc3ncncn3)C2)cc1 (stereo unspecified),-7%
COc1ccc2cc(C(=O)NCC(=O)N3CCCCCCNC(=O)CC3c3ccccc3)[nH]c2c1 (stereo unspecified),14µM*
Cc1ccc(CN2CCCCCNC(=O)[C@@H]3CCC[C@@H]32)s1,-17%
COc1cccc(CN2C[C@@H](COCC3CC3)[C@H](c3ccncc3)C2)n1,11µM*
Cc1cccc(N2CCN(c3nc4ccccc4c4nc(-c5cccnc5)nn34)CC2)c1C,14%
COc1ccc(Cl)cc1C(=O)N1CCC2(CC1)NC(=O)N(c1cccc(F)c1)N2,10µM*
SMILES,Pf Dd2 growth
CCOc1ccccc1CN1CCC2(CCN(C(=O)c3ccc(OC)cc3)CC2)Oc2ccccc21,-20%
COc1ccc(-c2cc(N3CCC(NC(=O)COc4ccccc4C)CC3)n[nH]2)cc1,-13%
Cn1nc(OC(C)(C)C(=O)NCCc2ccccc2)c2cc(CN3CCCC3)ccc21,-3%[44.1 µM]
CCC(=O)N1CCC2(CC1)NCCc1c2[nH]c2ccc(OC)cc12,-13%
O=C(NC1CCCc2c1[nH]c1ccccc21)c1n[nH]c2c1CCCC2 (stereo unspecified),-11%
CN(C)C(=O)C1CN(C(=O)Nc2cccc(C(F)(F)F)c2)CC12CCOCC2 (stereo unspecified),-1%
COc1ccc(C(=O)N2CC[C@H]3COC(=O)N3c3cc(F)ccc3C2)cc1,24%[44.1 µM]
O=C1NC(=NC2CCCC2)C2(CCCN(Cc3ccc(F)cc3)C2)N1c1cc(F)cc(F)c1 (stereo unspecified),7.9µM*
O=S1(=O)NCC2(CCN(Cc3c[nH]c4ccccc34)C2)Oc2ncccc21 (stereo unspecified),i
Cc1ccccc1NC(=O)N1CCC(CCNC(=O)CCCc2ccccc2)CC1,-24%
O=C(O)COc1ccc(-c2nccc3c2C(=O)N(Cc2c[nH]c4ccccc24)CC(COc2ccccc2)O3)cc1 (stereo unspecified),i
COc1ccc(-c2noc(-c3ccc(N4CCN(c5ccccc5)CC4)c([N+](=O)[O-])c3)n2)cc1,30%
CCCCC(=O)N1CCC(OC2CCN(Cc3cccnc3)CC2)CC1,3%
CC(=O)Nc1ccc(CN2CCC3(COc4ncccc4[S+](=O)([O-])N3)C2)cc1 (stereo unspecified),2%
O=C(Cn1ccn2nc(-c3ccccc3)c(CO)c2c1=O)NCc1ccccc1Cl,i
CCOC(=O)c1c(NC(=O)COc2ccc(OC)cc2)sc(C(=O)N(CC)CC)c1C,11µM*
CC(=O)c1ccc(NC(=O)c2nc3ccccc3nc2N2CCCCC2)cc1,i
O=C1NCCC[C@@H]1NC(=O)[C@@H]1CN(C(=O)C2CCCCC2)CCN1C(=O)c1cccc(F)c1,i
Cn1cc(C2CCN(C(=O)c3sc(Cl)c(Cl)c3Cl)CC2)c2ccccc21,7.9µM*
CN1CCCC2(CCN(C(=O)CCc3ccc(Cl)cc3)C2)C1=O (stereo unspecified),-4%
COc1ccccc1C(=O)N1CCN(C(=O)c2nnn3c2COC(c2ccc(C)cc2)C3)CC1 (stereo unspecified),i
Cc1ccc(Cl)cc1NC(=O)Cn1ccn2nc3c(c2c1=O)CCCCC3,i
COCCN1C(=O)c2ccccc2C(C(=O)Nc2nc3c(s2)CCC3)C12CCCC2 (stereo unspecified),13µM*
Cc1nc2n(c1C(=O)NCC1CC1)CCC(Nc1ccc(F)cc1)C2 (stereo unspecified),-25%[44.1 µM]
Cc1ccc(C2Cn3nnc(C(=O)NCc4ccc(F)cc4)c3CO2)cc1 (stereo unspecified),i
SMILES,Pf Dd2 growth
Cn1cccc1CN1CC2(C1)NC(=O)c1ccccc1O2,i
CCOc1ccc(CC(=O)N2CCC[C@H]2c2nc(-c3ccccc3)no2)cc1OCC,-32%
CCOC(=O)N1CCc2c(sc3c2C(=O)NC(c2cc(OC)c(O)c(OC)c2)N3)C1 (stereo unspecified),-15%
O=C(NCCCc1ccccc1F)[C@@]12CNC[C@@H]1CN(Cc1ccccc1)C2,7.9µM*
O=C(COc1ccccc1)N1CCC2(CC1)NC(=O)N(c1cccc(F)c1)N2,i
Clc1ccc(-c2cnc([C@@H]3COCCN3C3CCOCC3)[nH]2)cc1,i
CCC(=O)N1CCc2c(C(=O)NCc3cccc(F)c3)cccc21,i
Cc1sc2nc(CCN)nc(N(C)CCCCN3CCOCC3)c2c1C,i
CN1CC(=O)N(C2CCCNC2)Cc2c1ncnc2N1CCc2ccccc2C1 (stereo unspecified),3%
O=C(c1ccc(Cl)nc1)N1CCn2c(nnc2-c2ccccc2)C1,-3%[44.1 µM]
Fc1ccc(Nc2c3c(nc4ccccc24)CCC3)cc1,-11%
COCCN1Cc2[nH]nc(-c3ccsc3)c2CC1=O,1%[44.1 µM]
COCCn1c(SCC(=O)c2ccc(C)cc2)nc2cc(C(=O)NC3CCCC3)ccc2c1=O,20%
COCCN(Cc1ccc(C)cc1)Cc1ccc(C#N)cc1,i
COCCOC1CCN(C(=O)c2sc(C)nc2C)CC1,17%
O=C(CN1CCN(c2ccc(Cl)cc2)CC1)Nc1ccc(Cl)c(C(F)(F)F)c1,25%
O=C(Nc1cccc(-c2nnc3n2CCCC3)c1)C1CCCC1,i
Cc1nnc2n1C(C)CN(C(=O)CCn1cnc3ccccc3c1=O)C2 (stereo unspecified),6%
